Laboratory results as given in PubChem BioAssay AID1345085 (National Center for Advancing Translational Sciences (NCATS), 2018).
Records with an inconclusive call do not appear. A number with no mark means an inactive call. The source made the active and inactive calls. Calls come from the whole dose curve; as a rule, active = well fitted cell-killing curve with a large enough effect; inconclusive = small, poorly fitted or top-dose-only effect, or effect the other way; inactive = no such curve, though single readings can be large or run the other way.

System: HeLa
Assay: Confirmatory qHTS for gynecologic anti-cancer compounds from libraries of approved drugs and bioactive compounds; note: nearly all actives have a fitted effect of over 55% in size
Details: gynecologic cancer cell panel viability, ATPlite luminescence, 48 h; series mostly up to 57.6 µM
Summary of the method: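 Viability is measured as ATP-dependent luciferase light using ATPlite, read 15 min after reagent addition at room temperature. Compounds, in DMSO, span 57.5 uM down to 0.977 nM over 11 threefold steps for 48 h.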
% is set by controls: 0 for no effect and ±100 for the full control effect; potency is the fitted concentration of half-maximal effect.

| SMILES | Potency | activity change, negative = viability loss |
| --- | --- | --- |
| COc1cc2c(NC3CCN(C(C)C)CC3)nc(C3CCCCC3)nc2cc1OCCCN1CCCC1 | 15.3 µM (active) | – |
| COc1cc(Nc2ncc(F)c(Nc3ccc4c(n3)N(COP(=O)(O)O)C(=O)C(C)(C)O4)n2)cc(OC)c1OC | 1.72 µM (active) | – |
| CN(C[C@@H]1COCCO1)S(=O)(=O)Nc1ccc2ccc3ncc(-c4cnn(C)c4)cc3c(=O)c2c1 | 5.44 µM (active) | – |
| CC[C@H](Nc1ncnc2nc[nH]c12)c1nc2cccc(F)c2c(=O)n1-c1ccccc1 | – | 0.732% [at 10.7 µM] |
| COc1cc(N2CCC(N3CCN(C)CC3)CC2)ccc1Nc1ncnc(Nc2ccccc2S(=O)(=O)C(C)C)n1 | 8.63 µM (active) | – |
| COc1cccc2cc(-c3nc(C4CCC(C(=O)O)CC4)n4ncnc(N)c34)[nH]c12 (stereo not given) | 4.85 µM (active) | – |
| Cc1nc(Nc2n[nH]c3c2CN(C(=O)NC(CN(C)C)c2ccccc2)C3(C)C)c2sccc2n1 (stereo not given) | 3.06 µM (active) | – |
| CN(C)CCC(CSc1ccccc1)Nc1ccc(S(=O)(=O)NC(=O)c2ccc(N3CCN(Cc4ccccc4-c4ccc(Cl)cc4)CC3)cc2)cc1[N+](=O)[O-] (stereo not given) | 19.3 µM (active) | – |
| CN1CCN(Cc2ccc(NC(=O)Nc3ccc(Oc4cc(NC(=O)C5CC5)ncn4)cc3)cc2C(F)(F)F)CC1 | 0.306 µM (active) | – |
| Cc1cnc(CNC(=O)c2c(=O)c3ccc(N4CCCN(C)CC4)nc3n3c2sc2ccccc23)cn1 | – | -3.33% [at 10.7 µM] |
